Assay outcomes (PubChem)
Shown are actives, neighbours in structure and some others; about 1.3% of the full set was active somewhere.
PREPL inh – PREPL enzyme inhibitors, primary screen, biochemical, fluorescence polarization | Prolyl endopeptidase-like (Homo sapiens), Q4J6C6 | recombinant PREPL, fluorescence polarization activity-based probe | inhibition, % at 5.96 µM | hit rate 0.68% among 320,000; in the data active = inhibition above about 43%;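 note: 0% = enzyme with DMSO and 100% = wells lacking enzyme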
LYPLA1 inh – LYPLA1 inhibitors, primary screen, counter-screen for PME1 inhibitor project, biochemical, fluorescence polarization, FP-Rh probe ABPP | Acyl-protein thioesterase 1 (Homo sapiens), O75608 | recombinant LYPLA1 | inhibition, % at 5.9 µM | hit rate 0.16% among 320,000 | AID 2174, 2009;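 active = inhibition above the mean of all tested compounds plus 3 SD, set per campaign, cut at about 14% in these data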;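 note: inhibitors block serine hydrolase probe labeling of LYPLA1 so polarization falls; 0% = enzyme with DMSO and 100% = wells lacking LYPLA1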
Target sequence (O75608 whole entry, looked up): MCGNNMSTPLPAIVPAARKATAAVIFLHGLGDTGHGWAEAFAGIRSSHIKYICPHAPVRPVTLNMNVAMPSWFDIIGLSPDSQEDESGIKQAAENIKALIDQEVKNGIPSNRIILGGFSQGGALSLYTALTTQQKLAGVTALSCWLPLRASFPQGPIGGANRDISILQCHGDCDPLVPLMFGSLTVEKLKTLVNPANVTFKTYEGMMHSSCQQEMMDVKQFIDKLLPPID
PME-1 primary – PME-1 inhibitors via competitive probe labeling, primary screen, biochemical, fluorescence polarization, FP-Rh probe, HTS; recombinant PME-1; inhibition, % at 5.9 µM; Protein phosphatase methylesterase 1 (Homo sapiens), Q9Y570; hit rate 0.53% among 320,000; AID 2130, 2009;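 active = inhibition above the campaign mean of all compounds plus 3 SD, cut at about 26% in these data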;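 note: competitive labeling of PME-1 active site by serine hydrolase directed probe; 0% = PME-1 with DMSO and 100% = wells lacking PME-1 enzyme; inhibitors block probe labeling so polarization falls and inhibition rises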
Fam108B inh – mouse Fam108B serine hydrolase inhibitors, primary screen, counter-screen for RBBP9 inhibitor project, biochemical, fluorescence polarization. recombinant Fam108B, FP-Rh probe fluorescence polarization. inhibition, % at 9.51 µM. hit rate 0.33% among 300,000. AID 1947, 2009;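 active = inhibition above the screen mean inhibition plus 3 SD, computed separately per campaign, cut at about 18% in these data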;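 note: inhibitors lower polarization as less probe binds the enzyme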
LYPLA2 inh – LYPLA2 inhibitors, primary screen, counter-screen for PME1 inhibitor project, biochemical, fluorescence polarization, FP-Rh probe ABPP; recombinant LYPLA2; inhibition, % at 5.9 µM; hit rate 0.38% among 320,000; AID 2177, 2009;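 active = inhibition above the screen-wide mean plus 3 SD, limit set per campaign, cut at about 26% in these data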;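 note: 0% = LYPLA2 with DMSO and 100% = wells lacking LYPLA2 enzyme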
Target sequence (O95372 whole entry, looked up): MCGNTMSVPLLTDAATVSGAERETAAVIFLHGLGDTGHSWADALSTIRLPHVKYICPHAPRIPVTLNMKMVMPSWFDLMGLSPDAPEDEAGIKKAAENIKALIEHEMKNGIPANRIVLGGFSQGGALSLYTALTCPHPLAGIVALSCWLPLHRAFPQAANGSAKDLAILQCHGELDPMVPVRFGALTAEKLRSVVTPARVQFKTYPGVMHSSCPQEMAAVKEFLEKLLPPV
* marks the source's active call; other numbers are inactive results.

Results for N#CCC(=O)c1ccccc1Oc1ccc(Cl)cc1 ?
PREPL inh: 9; LYPLA1 inh: -4; PME-1 primary: 41*; Fam108B inh: 1; LYPLA2 inh: 4

Results for C/C(=N/Nc1ccnc2cc(Cl)ccc12)c1ccc(N)cc1 ?
PREPL inh: 37; LYPLA1 inh: -6; PME-1 primary: 36*; Fam108B inh: 6; LYPLA2 inh: -9

How did CCc1ccc(-c2cc(C(=O)N/N=C/c3c[nH]c4ccccc34)[nH]n2)cc1 do in these assays?
PREPL inh: 38; LYPLA1 inh: -19; PME-1 primary: 40*; Fam108B inh: 2; LYPLA2 inh: -23

How did CC(C(=O)Nc1ccc([N+](=O)[O-])cc1)N1CCN(C/C=C/c2ccccc2)CC1 (configuration not stated) do in these assays?
PREPL inh: 8; LYPLA1 inh: -1; PME-1 primary: -5; Fam108B inh: -1; LYPLA2 inh: 31*

How did O=C(CN1CCN(c2nc(-c3ccccc3)cs2)CC1)Nc1ccc2c(c1)OCO2 do in these assays?
PREPL inh: 48*; LYPLA1 inh: 0; PME-1 primary: -1; Fam108B inh: 3; LYPLA2 inh: -1

What do the screens show for `C[C@@H]1C2CC(C/C2=N\NC(=O)c2ccncc2)C1(C)C` (some centres not stated)?
PREPL inh: 11; LYPLA1 inh: 0; PME-1 primary: 11; Fam108B inh: -1; LYPLA2 inh: 10

How did C=CC[C@H](CC(=O)N(CCO)Cc1ccccc1)C(=O)N[C@H](COC(=O)[C@@H](CC=C)Cc1ccc(F)cc1)Cc1ccccc1 do in these assays?
PREPL inh: 1

What do the screens show for `CC(NS(=O)(=O)c1c(N)n(C)c(=O)n(C)c1=O)c1ccccc1` (configuration not stated)?
PREPL inh: 6; LYPLA1 inh: 3; PME-1 primary: 0; Fam108B inh: -4; LYPLA2 inh: 2

What do the screens show for `CCCOc1ccc(/C=N/Nc2ccccc2[N+](=O)[O-])c(O)c1`?
PREPL inh: 11; LYPLA1 inh: -5; PME-1 primary: 11; Fam108B inh: 3; LYPLA2 inh: -1

What do the screens show for `CCN(CC)c1ccc(/C=N/NC(=O)Cc2nnc(NC(=O)Nc3ccccc3)s2)cc1`?
PREPL inh: 20; LYPLA1 inh: -25; PME-1 primary: 37*; Fam108B inh: 47*; LYPLA2 inh: -14

What do the screens show for `C=CCOc1ccc(/C=N/NC(=O)c2cc3c(OC)cc(OC)cc3[nH]2)cc1`?
PREPL inh: 31; LYPLA1 inh: -22; PME-1 primary: 41*; Fam108B inh: 13; LYPLA2 inh: -28

How did CCCOc1ccc(C(=O)N/N=C/c2c[nH]c3ccc(Br)cc23)cc1 do in these assays?
PREPL inh: 17; LYPLA1 inh: -9; PME-1 primary: 22; Fam108B inh: 8; LYPLA2 inh: -6

Results for O=c1[nH]cnc2scc(-c3ccc(Br)cc3)c12 ?
PREPL inh: -29; LYPLA1 inh: 0; PME-1 primary: 0; Fam108B inh: -5; LYPLA2 inh: -1

Results for S=C(NCCNC(=S)Nc1ccccc1)Nc1ccccc1 ?
PREPL inh: 13; LYPLA1 inh: 0; PME-1 primary: 33*; Fam108B inh: 2; LYPLA2 inh: 9

What do the screens show for `O=C(COc1ccccc1)Nc1ccc(N2CCN(C(=O)c3ccco3)CC2)cc1`?
PREPL inh: 42; LYPLA1 inh: -2; PME-1 primary: -7; Fam108B inh: 0; LYPLA2 inh: 1

Results for O=C(CNc1cccc2ccccc12)N/N=C/C(Br)=C/c1ccccc1 ?
PREPL inh: 24; LYPLA1 inh: -8; PME-1 primary: 27*; Fam108B inh: 8; LYPLA2 inh: -3

How did COc1cc(/C=C(/C#N)C(=O)Nc2ccccc2)ccc1OCc1ccc(C(=O)O)cc1 do in these assays?
PREPL inh: -4; LYPLA1 inh: 1; PME-1 primary: 0; Fam108B inh: -1; LYPLA2 inh: 14

How did C=CC[C@@H]1C=C(C)C[C@H](C)C[C@H](OC)[C@H]2O[C@@](O)(C(=O)C(=O)N3CCCC[C@H]3C(=O)O[C@H](/C(C)=C/[C@@H]3CC[C@@H](O)[C@H](OC)C3)[C@H](C)[C@@H](O)CC1=O)[C@H](C)C[C@@H]2OC do in these assays?
PREPL inh: 55*; LYPLA1 inh: 0; PME-1 primary: -7; Fam108B inh: -4; LYPLA2 inh: -2

How did Cc1c(C(=O)OC/C(O)=C(\C#N)c2nc3ccccc3[nH]2)oc2ccccc12 do in these assays?
PREPL inh: 2; LYPLA1 inh: -9; PME-1 primary: 32*; Fam108B inh: -3; LYPLA2 inh: -13
